# Screening data from PubChem.
# Rows were chosen to be rich in hits. Some 0.42% of all compounds tested hit in one or more screens of this group.
# Tb PGK inh – qHTS Assay to Find Inhibitors of Phosphoglycerate Kinase | 0.043% of 380,000 active | Potency, µM (top dose mostly 57.5 µM), hits mostly inhibitors | PGK/GAPDH coupled, Kinase-Glo luminescence, 60 min | Phosphoglycerate kinase, glycosomal (Trypanosoma brucei brucei), P07378; note: nearly all actives have a fitted effect of over 60% in size
#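 Luminescent ATP detection (Kinase-Glo Plus) follows a 60-minute room-temperature incubation, with wells lacking PGK as controls. Buffer: 100 mM TEA (pH 7.6), 5 mM MgCl2, 0.01% Tween-20. Coupling enzyme GAPDH (100 nM final) supplies unstable 1,3-BPG in-well.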
# Chronic BCR inh – qHTS Assay to Find Inhibitors of Chronic Active B-Cell Receptor Signaling. ABC-DLBCL IkBa-CBG/CBR reporter, luminescence ratio, 4 h. Potency, µM (series often up to 46.1 µM), most hits filed as inhibitors. 0.05% of 340,000 active; active = well fitted inhibition curve with a large enough effect in the signal ratio, with a control signal flat, not every such curve was filed as active; inconclusive = small, poorly fitted or top-dose-only effect, or effect the other way, or a change in a side signal; the % refers to the signal ratio
#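 TMD8 ABC-DLBCL cells carrying doxycycline-inducible green luciferase fused to IkappaBalpha plus unfused red luciferase were exposed to compounds (up to 46 uM) for 4 hrs at 37C. Activity came from the overlap-corrected green/red luminescence ratio.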
# B2AR arrestin – qHTS assay of beta-arrestin-biased ligands of beta2-adrenergic receptor; 0.02% of 330,000 active; Beta-2 adrenergic receptor (Homo sapiens), P07550; beta-arrestin recruitment to beta2AR, cell-based reporter; Potency, µM (doses to about 46.1 µM), usual class: activators; note: nearly all actives have a fitted effect of over 65% in size
# Tb PFK inh – qHTS Assay to Find Inhibitors of T. brucei phosphofructokinase; T. brucei PFK, ADP-Glo luminescence; Potency, µM (highest dose often 57.5 µM), usual class: inhibitors; 0.17% of 330,000 active; ATP-dependent 6-phosphofructokinase (Trypanosoma brucei brucei), O15648; note: nearly all actives have a fitted effect of over 60% in size
# Target sequence (O15648 whole entry, looked up): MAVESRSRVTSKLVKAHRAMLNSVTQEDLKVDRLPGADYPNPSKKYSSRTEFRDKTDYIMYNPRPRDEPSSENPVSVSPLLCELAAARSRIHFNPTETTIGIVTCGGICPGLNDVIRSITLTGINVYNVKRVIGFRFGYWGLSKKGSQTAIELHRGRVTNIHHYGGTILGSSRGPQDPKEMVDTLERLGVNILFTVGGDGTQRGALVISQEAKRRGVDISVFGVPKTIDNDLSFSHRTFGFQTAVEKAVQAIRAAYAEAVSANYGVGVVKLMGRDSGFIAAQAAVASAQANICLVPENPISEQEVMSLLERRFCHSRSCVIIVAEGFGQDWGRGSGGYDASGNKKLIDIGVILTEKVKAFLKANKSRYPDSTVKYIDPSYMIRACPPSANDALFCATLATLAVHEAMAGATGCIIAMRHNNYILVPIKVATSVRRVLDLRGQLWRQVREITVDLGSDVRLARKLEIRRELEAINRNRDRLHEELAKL
#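 Activity is normalized to no-enzyme wells (full inhibition) and 1.25 nM enzyme wells (no inhibition). Reaction: 0.5 mM F6P, 0.1 mM ATP, 45 min RT, ADP-Glo luminescence; concentration-response curves fitted and classed by quality.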
# Pin1 inh – qHTS Assay to Find Inhibitors of Pin1; Pin1 FP peptide displacement, HiFluor488, 10 min; Peptidyl-prolyl cis-trans isomerase NIMA-interacting 1 (Homo sapiens), Q13526; Potency, µM (highest dose often 115 µM), actives largely listed as inhibitors; 0.009% of 390,000 active; active = well fitted inhibition curve with a large enough effect in the polarisation, with a control signal flat, not every such curve was filed as active; inconclusive = small, poorly fitted or top-dose-only effect, or effect the other way, or a change in a side signal; inactive = no such curve, though single readings can be large or run the other way; the % refers to the polarisation
# Target sequence (Q13526 whole entry, looked up): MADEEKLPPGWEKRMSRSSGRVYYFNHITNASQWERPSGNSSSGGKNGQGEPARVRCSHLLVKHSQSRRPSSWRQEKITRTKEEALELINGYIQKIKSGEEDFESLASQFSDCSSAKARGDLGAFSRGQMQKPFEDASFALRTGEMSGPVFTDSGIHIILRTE
# GLS inhibitor – qHTS for Inhibitors of Glutaminase (GLS); GLS enzymatic activity, qHTS titration; Glutaminase kidney isoform, mitochondrial (Homo sapiens), O94925; Potency, µM (top dose mostly 45.5 µM), usual class: inhibitors; 0.21% of 410,000 active
#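 Human kidney-isoform GLS in 45 mM KH2PO4 pH 8.2, 0.02% Tween-20, with compound, started with 1mM L-Glutamine (added stock). Glutamate oxidase/HRP/Amplex red coupled fluorescence read at start and after 30 min at RT.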
# Hits are given with their value; . = inactive; ? = inconclusive; / = no result shown. Unless noted, calls come from the whole dose curve; as a rule, active = well fitted curve in the direction sought with a large enough effect; inconclusive = small, poorly fitted or top-dose-only effect, or another doubt; inactive = no such curve, though single readings can be large; an effect the other way counts as inactive or inconclusive.
SMILES,Tb PGK inh,Chronic BCR inh,B2AR arrestin,Tb PFK inh,Pin1 inh,GLS inhibitor
Clc1cccc(OCCn2ccnc2)c1,.,.,.,27µM,.,.
Cc1ccc(C(=O)Nc2ccc(N3CCOCC3)nc2N2CCOCC2)cc1,.,.,.,.,.,1.1µM
CCCNC(=O)NNC(=O)c1ccc(F)cc1,.,.,.,?,.,11µM
Oc1ccc(Cl)cc1N=Nc1ccccc1,.,.,.,.,.,.
C[N+](C)(C)CCOP(=O)(O)OP(=O)([O-])OCC1OC(n2ccc(N)nc2=O)[C@H](O)[C@@H]1O (stereo not given in full),/,/,/,/,/,.
COc1cc(F)c(S(=O)(=O)N2CCN(S(=O)(=O)c3ccco3)CC2)c(F)c1,/,/,/,/,.,/
O=C1c2cccc3cccc(c23)C(=O)N1CCCc1n[nH]c(=S)n1-c1ccccc1,.,.,.,.,.,4µM
O=C(/C=C/c1cccs1)N1CCN(c2ccc(O)cc2)CC1,.,?,.,.,.,7.08µM
O=C(N1CCc2cc([S+](=O)([O-])N3CCN([S+](=O)([O-])c4c(F)cccc4F)CC3)ccc2C1)C(F)(F)F,/,/,/,/,.,/
COc1cccc(C2c3c(ncn(-c4ccccc4C(C)(C)C)c3=N)Oc3ccc4ccccc4c32)c1 (stereo not given),/,/,/,/,.,/
O=C(O)Cc1cc(F)c(S(=O)(=O)N2CCN(S(=O)(=O)c3ccc4c(c3)OCCO4)CC2)cc1F,/,/,/,/,.,/
C/C(=C(\CCO)SSCC1CCCO1)N(C=O)Cc1cnc(C)nc1N (stereo not given),/,/,/,/,/,.
O=C(N1Cc2ccc(Nc3nn4c(=O)c5ccccc5nc4s3)cc2C1)C(F)(F)F,/,/,/,/,.,/
COC1=C(C(=O)O)N2C(=O)[C@@H](NC(=O)C(N)C3C=CCC=C3)[C@H]2SC1 (stereo not given in full),/,/,/,/,/,.
O=S(=O)(NC1CCCC(NS(=O)(=O)c2c(F)cccc2F)C1)c1ccc2c(c1)OCCO2 (stereo not given),/,/,/,/,.,/
O=S(=O)(Nc1cc(Sc2ncn[nH]2)c(O)c2ccccc12)c1ccccc1,.,?,.,?,45µM,.
C=C(C)C(=O)Nc1cccc(C2=NOC3(C2)C[C@@H](C(N)=O)N(C(=O)C2(C)CC2)C3)c1 (stereo not given in full),?,.,.,1.5µM,/,28µM
COc1ccccc1NC(=O)c1ccccc1Nc1ccccc1,.,.,.,.,.,.
COc1ccc(C2C3=C(CC(C)(C)CC3=O)Nc3c2c(=O)n(C)c(=O)n3C)cc1OC (stereo not given),.,.,.,.,.,13µM
CC(C)C[C@@H](CNCC(=O)[C@H](Cc1ccccc1)NC(=O)c1[nH]cnc1C(=O)N[C@H](CN)CC(C)C)NC(=O)c1nc[nH]c1C(=O)N[C@@H](CC(=O)O)C(=O)O,.,/,/,/,/,13µM
CN(C)/C=C/c1c([N+](=O)[O-])c2ccc(O)cc2n1-c1ccccc1,.,?,.,.,.,8.91µM
Cc1cc(C(=O)N/N=C/c2ccc(O)c(O)c2O)c(C)n1-c1ccccc1,.,.,.,?,.,16µM
COC(=O)CSc1nc(N)c(C#N)c(-c2ccc(O)cc2)c1C#N,.,.,.,.,.,11µM
COc1cccc(-c2coc3cc4oc(=O)c(CCC(=O)O)c(C)c4cc23)c1,.,?,.,.,?,13µM
COc1ccccc1NS(=O)(=O)c1cc(N)ccc1N1CCOCC1,.,.,.,?,.,.
SMILES,Tb PGK inh,Chronic BCR inh,B2AR arrestin,Tb PFK inh,Pin1 inh,GLS inhibitor
O=C(Nc1ccc(Nc2ccccc2)cc1)c1ccc(Cl)c([N+](=O)[O-])c1,.,?,.,.,.,.
Oc1cc(CNCc2ccccc2)c(O)cc1CNCc1ccccc1,.,/,/,/,?,18µM
Cc1cc(/C=N/NC(=O)c2ccncc2)c(C)n1-c1ccccc1,.,.,.,.,.,.
CCOC(=O)c1sc(NNC(=O)c2ccc(C)cc2)nc1C,.,?,.,.,.,1.3µM
COc1cc(-c2ccc3ncnc(NCC4CCCO4)c3c2)cc(OC)c1OC (stereo not given),/,/,/,/,.,/
Cc1cc2c(s1)c1cnn(Cc3ccc(C)c(F)c3)c(=O)c1n2C,/,/,/,/,.,/
Cc1cnc(C(=O)OCc2nc3ccsc3c(=O)[nH]2)cn1,.,.,.,.,?,14µM
CCC(CC)C(=O)c1c[nH]c(C(=O)NN)c1,.,22µM,.,.,.,.
Cc1c(Cl)cccc1NS(=O)(=O)c1cc2c(cc1Cl)CCC(=O)N2,/,/,/,/,.,/
O=c1sc2ccccc2c(=O)n1Cc1ccccc1F,.,.,.,.,.,13µM
Cc1cc(C)c2c(c1)C1C=CCC1C(c1ccc(S(=O)(=O)N3CCOCC3)cc1)N2 (stereo not given),.,?,.,.,.,.
COc1cccc(Nc2ccc(C(=O)O)cc2N)c1,.,?,.,.,.,3.2µM
O=C(O)Cc1nnc(-c2cc3ccccc3[nH]2)s1,/,/,/,/,.,/
Cc1nc(N2CCCCC2)c2sc(=S)n(C)c2n1,.,.,.,.,.,.
NC(=S)NNc1ccnc2cc(Cl)ccc12,.,?,.,.,.,6.3µM
COc1ccc(C2Nc3ccccc3C(=O)N2Cc2ccccc2)cc1COc1ccc(C)cc1 (stereo not given),/,/,/,/,.,/
Cc1ccc(N/N=C(\Cc2nc3ccccc3[nH]2)c2ccccc2)cc1,.,23µM,.,.,.,.
CCOC(=O)C1CCCN(c2nc3ccccc3nc2C(C#N)C(=O)OCC)C1 (stereo not given),.,.,.,.,?,.
COc1ccc(C2c3c(ncn(CCCc4ccccc4)c3=N)Oc3ccc4ccccc4c32)cc1OC (stereo not given),/,/,/,/,.,/
Cc1ccc([N+](=O)[O-])cc1N=Nc1c(-c2ccc([N+](=O)[O-])cc2)[nH]n(C(N)=S)c1=O,.,?,0.71µM,.,/,.
CC(=O)c1c(C)oc2c1cc(NS(=O)(=O)c1ccc(Br)cc1)c1ccccc12,.,?,/,/,.,.
Cc1ccc([N+](=O)[O-])cc1N=Nc1c(C)[nH]n(C(N)=S)c1=O,/,?,.,.,.,.
C=CCOc1ccc(CNc2ccc3[nH]c(=O)[nH]c3c2)cc1,.,.,.,.,.,11µM
O=C(Nc1cc(S(=O)(=O)N2CCOCC2)ccc1N1CCCC1)c1ccc2c(c1)S(=O)(=O)c1ccccc1C2=O,.,.,.,.,.,7.9µM
Cc1[nH]c2ccc(C(=O)O)cc2c1C,/,?,.,.,.,.
CCOC(=O)C1=C(C)N=c2s/c(=C/c3ccc(OCC(=O)O)c(OC)c3)c(=O)n2C1c1ccc(Cl)cc1 (stereo not given),14µM,/,/,/,?,?
Cc1ccc(S(=O)(=O)Nc2cc(S(=O)(=O)c3ccc(C)cc3)c(O)c3cccnc23)cc1,/,/,/,/,.,/
